# High-throughput results as filed in PubChem BioAssay.
# p53ts 32C tox – qHTS Screen for Compounds that Selectively Target Cancer Cells with p53 Mutations: Cytotoxicity of p53ts Cells at the Permissive Temperature. H1299-p53A138V at 32C, ATP luminescence viability, 24 h. Potency, µM (titrated, usually from 46.1 µM), inactives show top-dose activity change, negative = cytotoxicity, hits mostly cytotoxic. 130,000 compounds, 0.93% hits. AID 924, 2007;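 also: 0% = DMSO and -100% = full killing by reference compound; nearly all actives have a fitted effect of over 55% in size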
#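 Viability by ATPlite luminescence after 24 h compound treatment (up to 46 uM) at the permissive 32C. Cells are H1299 carrying p53 A138V. Scale runs from DMSO basal to 100 uM tamoxifen as full kill; AC50 from Hill fits.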
# Peg3 imprint – qHTS Assay for Compounds that Induce Erasure of Genomic Imprints | mouse ES Peg3-LacZ reporter, beta-gal luminescence, 40 h | Potency, µM (top dose mostly 60.7 µM), inactives show at the top dose activity change, positive = activation, actives largely listed as activators | 110,000 compounds, 0.02% hits
#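 Gelatin-coated wells received 300 freshly trypsinized female ES cells with a Peg3LacZ-Neo reporter on the maternal allele, then incubated 40 hours at 37C. BetaGlo was added for 5 minutes at room temperature before a single luminescence read.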
# IkB sig inh – IkB Signaling; ABC-DLBCL IkBa-CBG/CBR dual luciferase ratio, 4 h; response scale: scaled: untreated 0%, proteasome inhibitor 100%; Potency, µM (series often up to 57.1 µM), for inactives: at the highest dose IkBa stabilization activation; 110,000 compounds, 0.04% hits; AID 445, 2006; active = well fitted curve in the direction sought with a large enough effect in the signal ratio, not every such curve was filed as active; inconclusive = small, poorly fitted or top-dose-only effect, or a change in a side signal; the % refers to the signal ratio;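 also: the direction sought is a rising ratio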
#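 In this assay, an IκBα–CBG68 fusion accumulates when IKK-driven degradation is blocked; native CBR normalizes for cell number. OCI-Ly3 cells were treated 4 h with compound and doxycycline, then green and red light read after Chroma-Glo addition.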
# p53ts 39C tox – qHTS Screen for Compounds that Selectively Target Cancer Cells with p53 Mutations: Cytotoxicity of p53ts Cells at the Nonpermissive Temperature | H1299-p53A138V viability at 39C, ATP luminescence, 24 h | Potency, µM (top dose mostly 46.1 µM), for the others: at the top dose activity change, negative = cell killing, hits mostly cytotoxic | 130,000 compounds, 1.5% hits | AID 902, 2007; also: % is scaled to controls: 0 for no effect and ±100 for the full control effect; nearly all actives have a fitted effect of over 55% in size
# FLuc inh – qHTS Assay for Inhibitors of Firefly Luciferase; Luciferin 4-monooxygenase (Photinus pyralis), P08659; purified firefly luciferase, luminescence, 8 min; Potency, µM (series often up to 57.1 µM), without a hit: at the highest dose activity change, negative = inhibition, hits mostly inhibitors; 72,000 compounds, 2.2% hits; AID 411, 2009; also: % is scaled to controls: 0 for no effect and ±100 for the full control effect; nearly all actives have a fitted effect of over 40% in size
# Target sequence (P08659 whole entry, looked up): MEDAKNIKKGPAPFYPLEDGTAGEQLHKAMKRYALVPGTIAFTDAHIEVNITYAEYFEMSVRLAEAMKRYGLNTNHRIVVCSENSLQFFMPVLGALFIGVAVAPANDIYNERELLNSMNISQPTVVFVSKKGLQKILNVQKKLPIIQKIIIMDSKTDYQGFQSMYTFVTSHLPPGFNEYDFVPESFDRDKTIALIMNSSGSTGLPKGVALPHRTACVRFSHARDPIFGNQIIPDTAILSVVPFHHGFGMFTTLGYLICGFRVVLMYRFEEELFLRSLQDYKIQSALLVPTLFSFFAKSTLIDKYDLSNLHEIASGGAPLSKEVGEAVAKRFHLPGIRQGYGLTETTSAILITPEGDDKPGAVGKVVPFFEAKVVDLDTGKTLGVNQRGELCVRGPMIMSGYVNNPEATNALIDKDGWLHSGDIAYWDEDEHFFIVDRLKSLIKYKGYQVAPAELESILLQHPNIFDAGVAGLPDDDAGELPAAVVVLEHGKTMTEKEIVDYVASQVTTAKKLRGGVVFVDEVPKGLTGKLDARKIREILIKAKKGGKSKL
#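 Titration-based qHTS; buffer 50 mM imidazole pH 7.2, 50 mM KCl, 7 mM MgCl2, 10 uM ATP, 0.01% Tween 20, 0.05% BSA; luciferase/luciferin detector mix added after compound; 8 min, ambient; luminescence.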
# * marks the source's active call; other numbers are inactive results; ? = inconclusive; nt = no result shown; [ ] = another dose, or the depositor's remark. An excerpt weighted towards active compounds, which were near 2.4% of everything screened. Unless noted, calls follow the shape of the dose curve; as a rule, active = well fitted curve in the direction sought with a large enough effect; inconclusive = small, poorly fitted or top-dose-only effect, or another doubt; inactive = no such curve, though single readings can be large; an effect the other way counts as inactive or inconclusive. Potency is read from the fitted curve at half-maximal effect.
SMILES,p53ts 32C tox,Peg3 imprint,IkB sig inh,p53ts 39C tox,FLuc inh
CCS(=O)(=O)N1CCCC(C(=O)NCCOC)C1 (stereo not given),-10%,-3%[10.9 µM],2%,-22%,nt
O=C(N/N=C/c1c[nH]c2ccccc12)c1cc(-c2cccc3ccccc23)n[nH]1,3%,nt,nt,14%,nt
Cc1ccc(NC2=CC(=O)C(=O)c3ccccc32)cc1,?,nt,nt,3.2µM*,nt
COc1ccc(NC(=O)N2CCc3c(sc4c3CCCC4)C2c2ccc(F)cc2)cc1 (stereo not given),3%,-5%[10.9 µM],?,?,nt
N#Cc1c(/N=C/c2ccco2)sc2c1CCCCC2,?,-10%,-2%,-14%,0.79µM*
CCCN1CCN(CCCNC(=O)c2cc3c(s2)-c2c(C)cccc2OC3)CC1,?,-18%[10.9 µM],?,10µM*,nt
CCOC(=O)c1cc(-c2ccccc2)n(CCC(=O)Nc2ccc(Cl)c(C(F)(F)F)c2)c1C,?,-16%[10.9 µM],-1%,?,nt
Cc1ccc(NC2=Nc3ccccc3CS2)cc1,?,-72%,-2%,?,4µM*
COc1ccc(OCc2cccc(C(=O)O)c2)cc1,6.3µM*,-90%,?,5µM*,2µM*
COc1ccc(-n2nc3c(N4CCCC(C(=O)NCc5ccc(C)cc5)C4)nnc(C)c3c2C)cc1 (stereo not given),?,-23%[10.9 µM],?,?,nt
CC(=O)Nc1cccc(Oc2ccc(-c3noc(C)n3)cc2)c1,-28%,-30%,4%,?,13µM*
Cc1c(-c2nc(N)nc(Nc3ccccc3)n2)oc2ccccc12,-9%,-7%,?,23%,25µM*
CCS(=O)(=O)CCSc1nc(-c2ccc(Br)cc2)cc(-c2ccccc2)c1C#N,3%,-21%[10.9 µM],0%,?,nt
CNC(=O)CCc1nc(-c2ccc(C(C)(C)C)cc2)no1,13µM*,-26%,2%,?,13µM*
CC(=O)c1sc(NC(=O)C(C)(C)C)nc1C,7%,nt,nt,22%,nt
COc1ccc(NS(=O)(=O)c2cccc(C(=O)O)c2)cc1,5%,-4%,1%,-9%,1%
COc1ccc(CCNc2ncnc3c2nnn3C)cc1,12%,-18%[10.9 µM],2%,-17%,nt
Cc1cc(NC(=O)c2ccc3c(c2)OCO3)no1,10µM*,-78%,1%,13µM*,7.9µM*
Cn1cnc(S(=O)(=O)N2CCC(C(=O)Nc3ccc(Cl)c(C(F)(F)F)c3)CC2)c1,-11%,25%[10.9 µM],?,-10%,nt
COc1cccc(C(=O)Nc2cccc(SC)c2)c1,?,-65%,9%,-26%,13µM*
CCOc1ccc(C(=O)c2cn(CC(=O)Nc3ccc(F)cc3)c3cc4c(cc3c2=O)OCCO4)cc1,1%,-21%[10.9 µM],?,-7%,nt
CCC(=O)Oc1ccc(C(CC)C(CC)c2ccc(OC(=O)CC)cc2)cc1 (stereo not given),nt,nt,nt,nt,0%[25.5 µM]
Cc1cccc(NC(=O)c2nc(S(C)(=O)=O)ncc2Cl)c1,?,-42%[10.9 µM],?,?,nt
CC(=O)Nc1ccc(N/C=C/C(=O)c2ccco2)cc1,?,-17%,4%,?,25µM*
CCc1ccc(CNC(=O)COc2cc(=O)n(CC)c3ccccc23)cc1,10%,-9%[10.9 µM],?,-21%,nt
SMILES,p53ts 32C tox,Peg3 imprint,IkB sig inh,p53ts 39C tox,FLuc inh
COc1ccc(NC(=O)c2c(NCc3ccc(C)o3)sc3c2CCCCC3)c(OC)c1,45%,-6%[10.9 µM],?,36%,nt
O=C(Nc1nc(-c2cccs2)cs1)c1ccc(Cl)s1,-16%,-18%,?,7%,-15%
COc1ccc2[nH]c(=O)c(CN(C3CCCCC3)C(c3nnnn3Cc3ccco3)C(C)C)cc2c1 (stereo not given),20%,nt,7.9µM*,?,-14%
CC1CCN(CC[C@@H]2CCCN2S(=O)(=O)c2cccc(O)c2)CC1,-15%,nt,-3%,-10%,-5%
O=C(Nc1ccc2c(c1)OCO2)C1CCCN(c2nc3ccccc3s2)C1 (stereo not given),20µM*,-73%,?,?,0%
CS(=O)c1nc(-c2ccc(Br)cc2)cc(-c2ccccc2)c1C#N (stereo not given),20µM*,-26%,?,?,-1%
Cc1ccc(Cl)cc1N1CCN(C(=O)CCS(=O)(=O)c2ccc3c(c2)oc(=O)n3C)CC1,6%,7%[10.9 µM],3%,-13%,nt
COc1ccc(Nc2c3c(nc4ccc(NC(=O)c5cc(Cl)ccc5OC)cc24)CCCC3)cc1OC,5.6µM*,-37%[10.9 µM],?,5µM*,nt
CC(=O)N1CCC2(CC1)CCN(c1cccc(-c3ccccc3)c1)CC2,-9%,nt,3%[11.4 µM],-24%,0%[11.4 µM]
CN(C)c1ccc(-c2nccc(Nc3ccc(F)cc3)n2)cc1,-17%,?,-4%[11.4 µM],?,-9%[2.29 µM]
CCOc1cccc(NC(=O)C2CC(=O)N(C)C(=Nc3ccc(OC)cc3)S2)c1 (stereo not given),0%,-16%[10.9 µM],1%,-23%,nt
O=c1c2ccccc2cnn1-c1nc2ccccc2s1,0.79µM*,-24%,?,1µM*,0.16µM*
c1ccc(-n2ncc3c(NCCCN4CCOCC4)ncnc32)cc1,-19%,nt,nt,-11%,nt
CCN1CCN(/C=N/c2nc3c(s2)CCCC3)CC1,?,-80%,0%,?,13µM*
COc1ccc2nc(NC(=O)c3nc(S(=O)(=O)Cc4ccc(C)cc4)ncc3Cl)sc2c1,?,-18%[10.9 µM],?,6.3µM*,nt
COc1ccc(-c2noc(CCC(=O)Nc3cc(Cl)c(OC)cc3OC)n2)cc1,-5%,-11%,3%,-7%,16µM*
